Experimental data reported in the supplement of paper PMC13380429.

What was measured:
[1] = test system: Vero E6 infected with SARS-CoV-2; experiment: morphology score (similarity to uninfected cells); higher = more like uninfected cells; conditions: 24 h
[2] = test system: Vero E6 infected with SARS-CoV-2; experiment: SARS-CoV-2 infection rate relative to infected DMSO; higher = more infection, active = 60 or less; conditions: 24 h

SMILES | morphology score [1] | SARS-CoV-2 infection rate [2]
Cc1cc(C#N)cc(C)c1Oc1nc(Nc2ccc(C#N)cc2)nc(N)c1Br [etravirine] (10 µM) | 0.364 | 98% (inactive)
Oc1c(I)cc(Cl)c2cccnc12 [clioquinol] (10 µM) | 0.127 | 90% (inactive)
COC(=O)C[C@](O)(CCCC(C)(C)O)C(=O)O[C@@H]1C(OC)=C[C@]23CCCN2CCc2cc4c(cc2[C@H]13)OCO4 [homoharringtonine] (10 µM) | 0.837 | 23% (active)
NC(=O)CN1CCCC1=O [piracetam] (10 µM) | -0.0282 | 96.5% (inactive)
O=C1NC(=O)[C@@]2(CCOc3ccc(F)cc32)N1 [sorbinil] (10 µM) | 0.139 | 98% (inactive)
CCc1c(O)cc(O)c(C(=O)c2ccc(OCCN3CCOCC3)c(OC)c2)c1CC(=O)N(CCOC)CCOC (10 µM) | -0.0338 | 102% (inactive)
C#CCN1C(C)=C(C(=O)OC)C(c2cccc([N+](=O)[O-])c2)C(C(=O)OCC)=C1C (configuration not stated) (10 µM) | 0.0591 | 87.5% (inactive)
CN1CCN(c2ncc(-c3cc(Cl)cc(Cl)c3Cl)c(N)n2)CC1 [sipatrigine] (10 µM) | 0.204 | 82% (inactive)
CCCCn1ccc(N2CCC(c3ccccc3)CC2)c(Cl)c1=O (10 µM) | -0.265 | 116% (inactive)
Oc1cc(Cl)ccc1Oc1ccc(Cl)cc1Cl [triclosan] (10 µM) | 0.237 | 95% (inactive)
CO[C@H]1/C=C/O[C@@]2(C)Oc3c(C)c(O)c4c(O)c(c(/C=N/N=C/N5CCCCC5)c(O)c4c3C2=O)NC(=O)/C(C)=C\C=C\[C@H](C)[C@H](O)[C@@H](C)[C@@H](O)[C@@H](C)[C@H](OC(C)=O)[C@@H]1C (10 µM) | 0.053 | 108% (inactive)
COC(=O)C1=C(C)NC(C)=C(C(=O)OCC(C)C)C1c1ccccc1[N+](=O)[O-] (configuration not stated) [nisoldipine] (0.833333 µM) | -0.0369 | 112% (inactive)
Nc1cc(Cl)c(N=C2NCCN2)c(Cl)c1 [apraclonidine] (10 µM) | -0.0224 | 110% (inactive)
COc1cccc(C2(O)CCCCC2CN(C)C)c1 (configuration not stated) (10 µM) | 0.17 | 104% (inactive)
CC(C)(C=O)Cc1cc(C(C)(C)C)c(O)c(C(C)(C)C)c1 (10 µM) | 0.0771 | 94% (inactive)
C[C@]12CC[C@@H](O)C[C@H]1CC[C@@H]1[C@@H]2CC[C@]2(C)C(=O)CC[C@@H]12 [3-alpha-hydroxy-5-beta-androstan-17-one] (10 µM) | 0.223 | 102% (inactive)
CCOC(=O)c1ccc(-c2ccc(OC(=O)N(C)Cc3cccc(-c4ccncc4)c3)cc2)cc1 (10 µM) | 0.0201 | 104% (inactive)
CCC(C)(C)C(=O)C(=O)N1CCC[C@H]1C(=O)OCCCc1cccnc1 (10 µM) | -0.0394 | 116% (inactive)
CCN(CCCOc1ccc2c(Nc3cc(CC(=O)Nc4cccc(F)c4)[nH]n3)ncnc2c1)CCOP(=O)(O)O [barasertib] (0.833333 µM) | 0.0323 | 112% (inactive)
O=C(c1ccc(Nc2nccc(-c3cc4ccccc4s3)n2)cc1)N1CCC(N2CCCC2)CC1 (0.833333 µM) | 0.629 | 56% (active)
O=C(CCCN1CCC(n2c(=O)[nH]c3ccccc32)CC1)c1ccc(F)cc1 [benperidol] (10 µM) | -0.264 | 118% (inactive)
C[C@@H](O[C@H]1OCCN(Cc2nn[nH]c2CN(C)C)[C@H]1c1ccc(F)cc1)c1cc(C(F)(F)F)cc(C(F)(F)F)c1 (10 µM) | 0.43 | 58% (active)
CCN1CCN(C(=O)Cc2ccc(Nc3ncc(F)c(Nc4ccc(C(=O)Nc5ccccc5Cl)cc4)n3)cc2)CC1 [aurora-a-inhibitor-i] (10 µM) | -0.072 | 86% (inactive)
C#C[C@]1(OC(C)=O)CC[C@H]2[C@@H]3CCC4=C[C@@H](OC(C)=O)CC[C@@H]4[C@H]3CC[C@@]21C [ethynodiol-diacetate] (10 µM) | -0.0396 | 113% (inactive)
C[C@]12CC/C(=N\OCCN)C[C@@H]1C(=O)C[C@@H]1[C@@H]2CC[C@]2(C)C(=O)CC[C@@H]12 [istaroxime] (0.833333 µM) | 0.151 | 102% (inactive)
CC(=O)Nc1c(I)c(C(=O)O)c(I)c(N(C)C(C)=O)c1I [metrizoic-acid] (10 µM) | 0.0802 | 108% (inactive)
